Assay results from PubChem BioAssay (NCATS).
Records with an inconclusive call do not appear. Calls of active or inactive are those of the source. Calls follow the shape of the dose curve; as a rule, active = well fitted curve in the direction sought with a large enough effect; inconclusive = small, poorly fitted or top-dose-only effect, or another doubt; inactive = no such curve, though single readings can be large; an effect the other way counts as inactive or inconclusive.

Key:
[1] = COV-362 Cancer Cell Toxicity qHTS against the NCATS CANVASS Library (AID 1347352); also: series mostly up to about 38 µM
Outline: (§1)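 Cells were seeded at 1000 per well and allowed to settle 4 hours at 37 degrees C before pin transfer of compounds as an 11-point series. Viability was read by CellTiter-Glo luminescence after 72 hours' exposure.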

[2] = UWB1.289-WTBRCA1 Cancer Cell Toxicity qHTS against the NCATS CANVASS Library (AID 1347354)
Outline: as §1

[3] = HEK-293 Cancer Cell Toxicity qHTS against the NCATS CANVASS Library (AID 1347355); also: series mostly up to about 46 µM; nearly all actives have a fitted effect of over 65% in size
Outline: as §1

[4] = HPAF-II 24hr Apoptosis Induction qHTS against the NCATS CANVASS Library (AID 1347356)
Outline: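 HPAF-II cells (500/well) in DMEM + 10% FBS were treated with an 11-point compound series for 24 hours at 37 degrees C. Caspase-3/7 activity was then read by Caspase-Glo DEVD luminescence after 15 min.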

[5] = HPAF-II 12hr Apoptosis Induction qHTS against the NCATS CANVASS Library (AID 1347358)
Outline: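 HPAF-II cells (500/well, DMEM + 10% FBS) were exposed to compounds for 12 hours at 37 degrees C. Caspase-3/7 activity was then read by Caspase-Glo 3/7 luminescence after 15 min at room temperature.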

[6] = HEK293 24hr Apoptosis Induction qHTS against the NCATS CANVASS Library (AID 1347359)
Outline: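 HEK293 cells (500/well, DMEM + 10% FBS) were exposed to compounds in an 11-point series for 24 hours at 37 degrees C, then caspase-3/7 activity was read by Caspase-Glo DEVD luciferase luminescence after 15 min.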

[7] = HPAF-II 18hr Apoptosis Induction qHTS against the NCATS CANVASS Library (AID 1347360)
Outline: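 Seed HPAF-II cells at 500/well in DMEM + 10% FBS, pin-transfer compounds, incubate 18 hours at 37 degrees C/5% CO2, add Caspase-Glo 3/7 reagent, wait 15 min, read luminescence.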

[8] = HEK293 12hr Apoptosis Induction qHTS against the NCATS CANVASS Library (AID 1347361)
Outline: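 Cells are seeded, dosed with an 11-point compound series and incubated 12 hours. Caspase-3/7 activity is detected by luminescent DEVD-substrate reagent after 15 minutes at room temperature.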

[9] = system: NAD(P)H diaphorase (Clostridium kluyveri); assay: Diaphorse counterscreen qHTS: Assay Interference Panel against the NCATS CANVASS Library (AID 1347362)
Outline: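 Clostridium kluyveri diaphorase in PBS with 0.01% Tween-20 was preincubated 15 min at room temperature in the dark with compounds (11-point series). Resorufin fluorescence (ex 525/20, em 598/25) was read 5 min after adding resazurin/NADH.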

[10] = target: Luciferin 4-monooxygenase (Photinus pyralis) (UniProt P08659); assay: Firefly luciferase counterscreen qHTS: Assay Interference Panel against the NCATS CANVASS Library (AID 1347363); also: series mostly up to about 57 µM
Outline: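 Purified P. pyralis luciferase was added to compounds (11-point series) preincubated 15 min at room temperature with substrate containing 0.013 mM D-luciferin and 0.013 mM ATP; luminescence was read after 5 min.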

[11] = KB-8-5-11 Cancer Cell Toxicity qHTS against the NCATS CANVASS Library (AID 1347364); also: series mostly up to about 46 µM; nearly all actives have a fitted effect of over 75% in size
Outline: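 KB-8-5-11 cells (500/well) in DMEM + 10% FBS were exposed to compounds in an 11-point qHTS series for 72 hr at 37C, 5% CO2. Viability was read by CellTiter-Glo luminescence.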

[12] = KB-3-1 Cancer Cell Toxicity qHTS against the NCATS CANVASS Library (AID 1347366); also: series mostly up to about 46 µM; nearly all actives have a fitted effect of over 75% in size
Outline: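 Luminescence from CellTiter-Glo (10 min, room temperature) measured KB-3-1 viability after 72 hr compound exposure at 37C. Cells were seeded at 500/well and tested in an 11-point series.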

[13] = qHTS for ATAD5 Agonist screened against the NCATS CANVASS Library (AID 1347367);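 also: luciferase reporter driven by ATAD5 which rises upon DNA damage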
Outline: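 HEK293T-ATAD5 luc reporter; 2000 cells/well; 5hr settle; cpd 11-pt qHTS; 16hr 37C 5% CO2 dark; viability by CellTiter-Fluor (AFC fluorescence); then luciferase luminescence, 30min RT.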

[14] = MCF7 Cancer Cell Toxicity qHTS against the NCATS CANVASS Library (AID 1347369)
Outline: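 Cells seeded at 500/well, then compound pinned. Plates incubated 72 hr at 37C, 5% CO2. CellTiterGlo added; luminescence read.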

[15] = qHTS for ATAD5 Antagonist screened against the NCATS CANVASS Library (AID 1347370);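 also: HEK293T cells carrying an ATAD5 luciferase reporter co-treated with 10 µM 5-fluorouridine; series mostly up to about 46 µM; nearly all actives have a fitted effect of over 65% in size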
Outline: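 HEK293T cells with a stably integrated ATAD5-controlled luciferase reporter were exposed to compounds (11-pt) alongside 10 uM 5-fluorouridine as ATAD5 stabilizer for 16hr at 37C. Viability was read by CellTiter-Fluor fluorescence, then ATAD5 by luminescence.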

[16] = J3T Cancer Cell Toxicity qHTS against the NCATS CANVASS Library (AID 1347371);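 also: J3T is a canine glioma cancer cell line seeded at 500 cells per well; series mostly up to about 46 µM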
Outline: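 J3T dog glioma cells (500 cells/well) were exposed to compounds in an 11-point series for 72 hr at 37C, 5% CO2. Cytotoxicity was read as ATP content by CellTiterGlo luminescence.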

[17] = target: Nuclear receptor subfamily 1 group I member 3 (Homo sapiens) (UniProt Q14994); assay: qHTS for Constitutive Androstane Receptor (CAR) Antagonist screened against the NCATS CANVASS Library (AID 1347372);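 also: cells stimulated with 50 nM CITCO agonist so inhibition reflects antagonism; series mostly up to about 46 µM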
Outline: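 HepG2 cells stably carrying hCAR and a CYP2B6-2.2kb luciferase reporter were exposed to compounds plus 50 nM CITCO for 24hr at 37C. CAR activity was read by ONE-Glo luminescence, with viability measured first by CellTiter-Fluor.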

[18] = 10-beta competent E. coli microbial cell viability qHTS against the NCATS CANVASS Library (AID 1347376); also: series mostly up to about 46 µM
Outline: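 10-beta competent E. coli (0.9 OD culture diluted to 0.2 OD) exposed to compounds in an 11-point qHTS series, incubated overnight at 37C, 5% CO2. Viability read as ATP by BacTiter-Glo luminescence after 20 min at room temperature.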

[19] = DH5-alpha competent E. coli microbial cell viability qHTS against the NCATS CANVASS Library (AID 1347377); conditions: outcome: dose series up to 46.1 µM
Outline: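 DH5-alpha E. coli suspension (0.9 OD culture diluted to 0.2 OD) exposed to compounds in an 11-point series, overnight at 37C, 5% CO2. Viability read as ATP by BacTiter-Glo luminescence after 20 min at room temperature.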

[20] = qHTS for Inflammasome Signaling Inhibitors: IL-1-beta AlphaLISA screen against the NCATS CANVASS Library (AID 1347379);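 also: human THP-1 cells primed with LPS then triggered with ATP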
Outline: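 Human THP-1 cells were pretreated 1 hr at 37 °C with compounds (up to 57.5 uM final), then stimulated with LPS (250 ng/mL final) and ATP (1.25 mM final). Secreted IL-1B was read by AlphaLISA after 16 hr.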

Measured: Potency

Luciferin 4-monooxygenase (Photinus pyralis), sequence (P08659 whole entry, looked up): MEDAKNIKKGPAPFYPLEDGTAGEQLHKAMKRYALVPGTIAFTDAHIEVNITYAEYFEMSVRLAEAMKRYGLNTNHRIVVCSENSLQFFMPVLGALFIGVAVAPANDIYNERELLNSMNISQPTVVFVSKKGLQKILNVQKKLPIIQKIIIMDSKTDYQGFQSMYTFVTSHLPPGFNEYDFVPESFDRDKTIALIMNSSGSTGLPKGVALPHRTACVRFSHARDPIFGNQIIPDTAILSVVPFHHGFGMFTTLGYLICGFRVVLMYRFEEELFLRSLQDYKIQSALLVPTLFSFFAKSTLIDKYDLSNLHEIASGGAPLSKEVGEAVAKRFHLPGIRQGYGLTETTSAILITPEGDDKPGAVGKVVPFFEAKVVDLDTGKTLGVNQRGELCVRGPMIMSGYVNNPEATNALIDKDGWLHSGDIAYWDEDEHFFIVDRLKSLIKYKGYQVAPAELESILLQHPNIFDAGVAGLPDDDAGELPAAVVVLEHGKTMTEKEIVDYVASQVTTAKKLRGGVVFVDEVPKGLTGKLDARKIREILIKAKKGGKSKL
Nuclear receptor subfamily 1 group I member 3 (Homo sapiens), sequence (Q14994 whole entry, looked up): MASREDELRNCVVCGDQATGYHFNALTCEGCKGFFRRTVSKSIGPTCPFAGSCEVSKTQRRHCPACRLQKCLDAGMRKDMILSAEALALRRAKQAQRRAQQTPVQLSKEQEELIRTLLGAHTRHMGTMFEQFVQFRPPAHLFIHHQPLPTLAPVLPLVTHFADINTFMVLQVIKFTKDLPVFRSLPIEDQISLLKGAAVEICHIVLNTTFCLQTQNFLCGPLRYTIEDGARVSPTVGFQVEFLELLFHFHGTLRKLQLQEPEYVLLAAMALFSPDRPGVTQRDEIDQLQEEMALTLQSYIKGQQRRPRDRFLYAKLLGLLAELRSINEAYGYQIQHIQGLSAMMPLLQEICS

CN(C)Cc1c[nH]c2ccccc12
inactive: all assays above
